Assay results reported in PubChem BioAssay AID1159580 (chemical genetic matrix, 2015).
The whole screen tested about 5,500 compounds, of which about 2,000 (36%) were called active. Roughly 18% stayed inconclusive and do not appear here. Some of the results follow. A number with no mark means an inactive call. No stated cut-off is given here; in the data, active means normalized growth mostly below about 0.91 (no sharp cut-off); inconclusive means no clear call, values can overlap the other calls; inactive means mostly above about 0.92.

Test: chemical genetic growth profiling, strain panel (AID 1159580);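 further: tested at 20 µM; growth read once vehicle control cultures reached saturation at 30 °C; 1 = growth at the plate median or of vehicle wells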
Conditions: S. cerevisiae deletion strains, growth OD
[1] = locus YAL013W, strain DEP1, stronger effect = lower value
[2] = locus YAL040C, strain CLN3, stronger effect = lower value
[3] = locus YCL061C, strain MRC1 (second series), stronger effect = lower value
[4] = locus YDR363W, strain ESC2, stronger effect = lower value
[5] = locus YER002W, strain NOP16, stronger effect = lower value
[6] = locus YGR078C, strain PAC10, stronger effect = lower value
[7] = locus YJR075W, strain HOC1, stronger effect = lower value
[8] = locus YMR307W, strain GAS1, stronger effect = lower value
[9] = locus YNL153C, strain GIM3, stronger effect = lower value
[10] = locus YNL175C, strain NOP13, stronger effect = lower value
[11] = locus YNL197C, strain WHI3, stronger effect = lower value
[12] = locus YNL224C, strain SQS1, stronger effect = lower value
[13] = locus YOR083W, strain WHI5 (second series), stronger effect = lower value
[14] = locus YNL322C, strain KRE1, stronger effect = lower value
[15] = locus YPL055C, strain LGE1, stronger effect = lower value
[16] = locus YPL241C, strain CIN2, stronger effect = lower value

Compound	normalized growth [1]	normalized growth [2]	normalized growth [3]	normalized growth (locus YDR150W, strain NUM1, stronger effect = lower value)	normalized growth [4]	normalized growth [5]	normalized growth [6]	normalized growth [7]	normalized growth [8]	normalized growth [9]	normalized growth [10]	normalized growth [11]	normalized growth [12]	normalized growth [13]	normalized growth (locus YGR229C, strain SMI1, stronger effect = lower value)	normalized growth (locus YMR263W, strain SAP30, stronger effect = lower value)	normalized growth (locus YNL128W, strain TEP1, stronger effect = lower value)	normalized growth [14]	normalized growth [15]	normalized growth [16]
CCCN1CCO[C@@H]2c3cc(O)ccc3OC[C@H]21	0.981	1.09	1	0.999	1.03	0.989	1.01	0.993	0.981	0.97	1.02	1	0.993	1.02	–	–	–	–	–	–
COc1ccc2c(c1O)-c1cccc3c1[C@@H](C2)N(C)CC3	0.986	0.995	1.01	–	0.994	1.01	1.05	1	1.02	–	1.02	1.02	1.01	0.972	1.02	0.994	1.01	0.985	0.989	1.01
CN1CCc2cc(O)cc3c2[C@H]1Cc1ccc(O)c(O)c1-3	0.844 (active)	1.06	0.794 (active)	–	0.927	1	0.946	0.492 (active)	0.798 (active)	0.902	0.994	1.02	1.03	0.912	–	–	–	0.786 (active)	0.575 (active)	0.876 (active)
CCCN1CCc2cc(O)cc3c2[C@H]1Cc1ccc(O)c(O)c1-3	–	1.03	0.779 (active)	–	0.922	1.01	–	–	0.771 (active)	–	1.01	0.983	1.01	0.926	–	–	–	0.654 (active)	0.553 (active)	–
